# Calls of active or inactive are those of the source.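 How the source made its calls: active means normalized viability below 100% at a tested concentration; inactive means the rest.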
# Assay: drug combination growth inhibition, ovarian cancer – cell-based, oncology-focused library, rucaparib conditional, profiling panel (AID 1508598)
# Settings: patient-derived ovarian cancer cells, CellTiter-Glo viability, 144 h; at 5 µM; OCI-P5x cells; with rucaparib 20 µM; stronger effect = lower value; 100% = cells with rucaparib alone
row,SMILES,viability
1,C/C(=C\c1csc(C)n1)[C@H]1C[C@@H]2O[C@]2(C)CCC[C@H](C)[C@H](O)[C@@H](C)C(=O)C(C)(C)[C@H](O)CC(=O)O1,43.9% (active)
2,CC(C)[C@@]12O[C@@H]1[C@@H]1O[C@]13[C@]1(O[C@@H]1C[C@@H]1C4=C(CC[C@@]13C)C(=O)OC4)[C@@H]2O,10.3% (active)
3,C/C(=C\c1csc(C)n1)[C@H]1C[C@@H]2O[C@@H]2CCC[C@H](C)[C@H](O)[C@@H](C)C(=O)C(C)(C)[C@H](O)CC(=O)O1,43.6% (active)

# Same assay, conditions: patient-derived ovarian cancer cells, CellTiter-Glo viability, 144 h; at 5 µM; OCI-P5x cells; without rucaparib; stronger effect = lower value
row,SMILES,viability
1,C/C(=C\c1csc(C)n1)[C@H]1C[C@@H]2O[C@]2(C)CCC[C@H](C)[C@H](O)[C@@H](C)C(=O)C(C)(C)[C@H](O)CC(=O)O1,15.4% (active)
2,CC(C)[C@@]12O[C@@H]1[C@@H]1O[C@]13[C@]1(O[C@@H]1C[C@@H]1C4=C(CC[C@@]13C)C(=O)OC4)[C@@H]2O,6.87% (active)
3,C/C(=C\c1csc(C)n1)[C@H]1C[C@@H]2O[C@@H]2CCC[C@H](C)[C@H](O)[C@@H](C)C(=O)C(C)(C)[C@H](O)CC(=O)O1,17.3% (active)

# Source: PubChem BioAssay
